# Reference: the supplement of paper PMC7695840
# Where a name gives a salt, the structure may show the parent alone.
# Key:
# [1] = system: Staphylococcus aureus MW2 delta-mecA (mecA-); experiment: normalized GFP fluorescence (growth of mecA- strain) (fraction of control range); higher = more growth of mecA- strain; details: compound concentration: 150 uM; cefoxitin: subinhibitory; fluorescent label: GFP
# How it was run: (§1)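 S. aureus MW2 cells, pre-induced, were used as a 1:1 mix of a DsRed strain carrying the gene and a GFP strain lacking it, in LB with a subinhibitory antibiotic dose set each day. At 5 µL/well they were placed onto 150 μM compound (1.5% DMSO) in 1536-well plates, one replicate, and kept unshaken for 20 h at 37 °C, 90% humidity. After DsRed (540/590) and GFP (485/520) reads scaled per plate to single-strain control medians, plates with high untreated ratios and rows with DsRed/GFP >10 were excluded.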
# [2] = system: Staphylococcus aureus MW2 (mecA+); experiment: normalized DsRed fluorescence (growth of mecA+ strain) (fraction of control range); higher = more growth of mecA+ strain; details: compound concentration: 150 uM; cefoxitin: subinhibitory; fluorescent label: DsRed
# How it was run: as §1
Compound,normalized GFP fluorescence [1],normalized DsRed fluorescence [2]
CN1C(C(=O)Nc2ccccn2)=C(O)c2ccccc2S1(=O)=O [Piroxicam (Feldene)],0.0173,0.661
O=C(c1ccccc1)c1ccc2n1CCC2C(=O)O (stereo unspecified),0.247,0.711
COc1cc(C2Oc3ccc(C4Oc5cc(O)cc(O)c5C(=O)C4O)cc3OC2CO)ccc1O (stereo unspecified) [Silymarin (Silybin B)],0.34,0.987
CN(C)CCOC(C)(c1ccccc1)c1ccccn1 (stereo unspecified),0.411,0.892
CN(C)CCN(Cc1ccccc1)c1ccccn1,0.488,0.468
CN(C)CCCN1c2ccccc2Sc2ccc(C(F)(F)F)cc21,-0.00501,1.49
CN(C)c1nc(N(C)C)nc(N(C)C)n1,0.159,0.887
CN[C@@H]1[C@H](O)[C@H](NC)[C@H]2O[C@@]3(O)C(=O)C[C@@H](C)O[C@H]3O[C@@H]2[C@H]1O,0.198,0.555
CN1CC(=O)N2[C@H](c3ccc4c(c3)OCO4)c3[nH]c4ccccc4c3C[C@@H]2C1=O,0.112,0.636
CCC(C)CCCCC(=O)NC(CCN)C(=O)NC(C(=O)NC(CCN)C(=O)NC1CCNC(=O)C(C(C)O)NC(=O)C(CCN)NC(=O)C(CCN)NC(=O)C(CC(C)C)NC(=O)C(Cc2ccccc2)NC(=O)C(CCN)NC1=O)C(C)O (stereo unspecified),0.159,1.05
COc1ccccc1N1CCN(CCCNc2cc(=O)n(C)c(=O)n2C)CC1 [Urapidil hydrochloride],0.413,0.557
Clc1ccc(CSC(Cn2ccnc2)c2ccc(Cl)cc2Cl)cc1 (stereo unspecified),-0.00367,0.00806
COc1cc(NC(C)CCCN)c2ncccc2c1 (stereo unspecified),-0.00346,0.672
Clc1cccc(Cl)c1NC1=NCCN1,0.205,0.663
CC(O)(CC(=O)O)CC(=O)O,0.226,0.945
CNC(C)C1CCC(N)C(OC2C(N)CC(N)C(OC3OCC(C)(O)C(NC)C3O)C2O)O1 (stereo unspecified),0.397,0.522
Cc1ncc([N+](=O)[O-])n1CC(C)O (stereo unspecified) [Secnidazole (Flagentyl)],0.266,0.482
NC(=O)Cc1cccc(C(=O)c2ccccc2)c1N [Nepafenac],0.747,0.818
Cc1cc(NS(=O)(=O)c2ccc(N)cc2)no1,0.0197,0.744

Compound,normalized GFP fluorescence [1],normalized DsRed fluorescence [2]
CCC1(C)CC(=O)NC1=O (stereo unspecified),0.678,0.691
OC[C@H]1O[C@H]([S-])[C@H](O)[C@@H](O)[C@@H]1O.[Au+],0.232,0.538
CNC[C@@H](O)c1ccc(O)c(O)c1 [L-Adrenaline (Epinephrine)],0.385,0.715
CC(C)C(=O)Nc1ccc([N+](=O)[O-])c(C(F)(F)F)c1,0.121,1.4
CC(C)Cc1ccc([C@H](C)C(=O)O)cc1,0.21,0.388
Cc1ccc([C@@H]2O[C@H](CO)[C@@H](O)[C@H](O)[C@H]2O)cc1Cc1ccc(-c2ccc(F)cc2)s1 [Canagliflozin],-0.0143,0.755
C=C[C@H]1CN2CC[C@H]1C[C@H]2[C@H](O)c1ccnc2ccc(OC)cc12,0.628,0.748
CC[C@H](C)C(=O)O[C@H]1C[C@@H](C)C=C2C=C[C@H](C)[C@H](CC[C@@H]3C[C@@H](O)CC(=O)O3)[C@H]21,0.345,0.697
CC[C@@H]1C(=O)OC[C@@H]1Cc1cncn1C,0.483,0.892
CCN(CC)CC#CCOC(=O)C(O)(c1ccccc1)C1CCCCC1 (stereo unspecified),0.0426,0.796
CC1(C)O[C@@H]2C[C@H]3[C@@H]4CCC5=CC(=O)C=C[C@]5(C)[C@@]4(F)[C@@H](O)C[C@]3(C)[C@]2(C(=O)CO)O1,0.603,0.613
O=C(NCCN1CCOCC1)c1ccc(Cl)cc1 [Moclobemide],0.558,0.739
OCCN(CCO)c1nc(N2CCCCC2)c2nc(N(CCO)CCO)nc(N3CCCCC3)c2n1,0.523,0.744
CCC(=O)O[C@]1(C(=O)SCF)[C@H](C)C[C@H]2[C@@H]3C[C@H](F)C4=CC(=O)C=C[C@]4(C)[C@@]3(F)[C@@H](O)C[C@@]21C,0.777,0.959
CNCCc1ccccn1,0.393,0.969
CCOC(=O)N1CCC(=C2c3ccc(Cl)cc3CCc3cccnc32)CC1,-0.02,0.807
CC(=O)OCC[N+](C)(C)C,0.311,0.859
COC(=O)C1=C(C)NC(C)=C(C(=O)OCCN(C)Cc2ccccc2)C1c1cccc([N+](=O)[O-])c1 (stereo unspecified),-0.00636,1.02
C/C=C/c1ccc(OC)cc1,0.443,0.71
